Compound activity from PubChem BioAssay.
Cruzain inh Det = inhibitors of Trypanosoma cruzi cruzain with detergent; Potency, µM, for the others: max response, negative = inhibition, usual class: inhibitors; purified cruzain, Z-FR-AMC fluorescence, 0.01% Triton; P25779; AID 1478; hit rate 0.43% among 200,000;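 also: plate controls were neutral wells for no effect and buffer without enzyme for full effect; nearly all actives have a fitted effect of over 40% in size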
Target sequence (P25779 123-467 limits assumed): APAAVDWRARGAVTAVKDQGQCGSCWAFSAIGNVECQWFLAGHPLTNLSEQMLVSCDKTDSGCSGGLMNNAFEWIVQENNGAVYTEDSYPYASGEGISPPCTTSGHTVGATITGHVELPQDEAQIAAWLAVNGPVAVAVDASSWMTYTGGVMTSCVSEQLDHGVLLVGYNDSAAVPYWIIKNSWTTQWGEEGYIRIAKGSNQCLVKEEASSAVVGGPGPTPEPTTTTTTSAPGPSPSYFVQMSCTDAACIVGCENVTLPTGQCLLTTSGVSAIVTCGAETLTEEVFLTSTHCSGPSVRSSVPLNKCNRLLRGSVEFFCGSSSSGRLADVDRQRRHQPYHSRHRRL
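Steps: dispense cruzain (1.5 nM final) in acetate buffer pH 5.5 with DTT and 0.01% Triton X-100; pin-transfer compounds; incubate 15 min RT; add Z-FR-AMC (2 uM final); read fluorescence every 30 s, using the 60 s intensity change.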
Cruzain noTriton = blocks cruzain activity in detergent-free assay. P25779. purified cruzain, Z-FR-AMC fluorescence, no detergent. Potency, µM, inactives show max response, negative = inhibition, actives largely listed as inhibitors. hit rate 2.3% among 200,000. AID 1476;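 also: plate controls were enzyme without inhibitor for no effect and buffer without enzyme for full effect; nearly all actives have a fitted effect of over 40% in size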
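Purified cruzain at 1.5 nM, pre-incubated 15 min with compound at room temperature in 100 mM sodium acetate pH 5.5, 5 mM DTT, 0.00005% Triton X-100. Reaction started with 2 uM Z-FR-AMC; AMC fluorescence increase over 60 s gives rate.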
Starred values were filed as active, the others as inactive. Hits are enriched below; roughly 2.5% of the tested compounds scored in any of these assays. Calls follow the shape of the dose curve; as a rule, active = well fitted curve in the direction sought with a large enough effect; inconclusive = small, poorly fitted or top-dose-only effect, or another doubt; inactive = no such curve, though single readings can be large; an effect the other way counts as inactive or inconclusive. Potency is read from the fitted curve at half-maximal effect.

What do the screens show for `O=C1c2ccccc2C(=O)N1SC1CCCCC1`?
Cruzain inh Det: 14µM*; Cruzain noTriton: 6.3µM*

Results for O=C(O)c1cccc(Cn2c(Cl)c(/C=N/NC(=O)c3ccccc3)sc2=O)c1 ?
Cruzain inh Det: -3%; Cruzain noTriton: -16%

How did Cc1ccccc1-c1cc(C(=O)Nc2sc(C)c(C)c2C(N)=O)c2ccccc2n1 do in these assays?
Cruzain inh Det: -15%; Cruzain noTriton: 20µM*

Results for NC(=S)N=Nc1c(O)[nH]c2ccccc12 ?
Cruzain inh Det: inconclusive; Cruzain noTriton: 13µM*

Results for CCCOc1cccc(C(=O)N(Cc2sccc2C)C2CCS(=O)(=O)C2)c1 (centres undefined) ?
Cruzain inh Det: -6%; Cruzain noTriton: 5%

Results for CCOc1cc(C(=O)NCC(c2ccc(N(C)C)cc2)N2CCOCC2)cc(OCC)c1OCC (centres undefined) ?
Cruzain inh Det: 0%; Cruzain noTriton: inconclusive

How did CCC(CC)C(=O)N1CCc2cc(OC)c(OC)cc2C1COc1ccc(C(=O)OC)cc1 (centres undefined) do in these assays?
Cruzain inh Det: 1%; Cruzain noTriton: inconclusive

How did CCOc1ccccc1C(=O)NCC(=O)OCC(=O)c1ccc2c(c1)OCCO2 do in these assays?
Cruzain inh Det: 25µM*; Cruzain noTriton: inconclusive

Results for CCc1ccc(NC(=O)c2ccc(F)c(S(=O)(=O)N3CCc4ccccc4C3)c2)cc1 ?
Cruzain inh Det: 1%; Cruzain noTriton: inconclusive

What do the screens show for `O=S(=O)(c1ccc(N2CCC(c3ccc(Cl)cc3)=N2)cc1)N(CCO)CCO`?
Cruzain inh Det: 4%; Cruzain noTriton: inconclusive

Results for O=c1oc2ccccc2cc1-c1csc(Nc2nc3ccc(F)cc3s2)n1 ?
Cruzain inh Det: -6%; Cruzain noTriton: 6%

Results for CCOC(=O)N1CCN(C(=O)CN(c2cc(Cl)ccc2OC)S(=O)(=O)c2ccccc2)CC1 ?
Cruzain inh Det: 3%; Cruzain noTriton: inconclusive

Results for CCN(CC)S(=O)(=O)c1ccc2c(c1)c(=O)c(C(=O)NCc1ccccc1Cl)cn2C ?
Cruzain inh Det: 0%; Cruzain noTriton: -8%

How did CC(CCc1ccccc1)NC(=O)c1ccc(C(=O)NC(C)CCc2ccccc2)cc1 (centres undefined) do in these assays?
Cruzain inh Det: 1%; Cruzain noTriton: 25µM*

What do the screens show for `O=C(CC1N=C2c3ccccc3N=C(SCc3ccc(Cl)cc3)N2C1=O)NCCc1ccccc1` (centres undefined)?
Cruzain inh Det: -5%; Cruzain noTriton: -13%

What do the screens show for `Cc1cccc(-n2c(/C=C/c3c(C)[nH]c4ccccc34)nc3ccccc3c2=O)c1`?
Cruzain inh Det: 0%; Cruzain noTriton: -3%

How did COC(=O)CSc1nnc(-c2ccccc2OC)n1-c1ccc(C)cc1 do in these assays?
Cruzain inh Det: 2%; Cruzain noTriton: -20%

Results for COc1cc(OC)cc(C(=O)NCC(c2cccs2)S(=O)(=O)c2ccc(F)c(C)c2)c1 (centres undefined) ?
Cruzain inh Det: -4%; Cruzain noTriton: 2%

How did Cc1csc(/N=C/c2ccc([N+](=O)[O-])cc2)n1 do in these assays?
Cruzain inh Det: 1%; Cruzain noTriton: 20µM*

What do the screens show for `Cc1ccc(OCCSc2nc3ccccc3n2CC(=O)N2CCOCC2)cc1`?
Cruzain inh Det: 1%; Cruzain noTriton: -2%

Results for Nc1ccc2c(c1)C(=O)c1ccccc1C2=O ?
Cruzain inh Det: 1%; Cruzain noTriton: -19%

Results for Cc1ccc(Cn2c(=O)n(Cc3ccco3)c(=O)c3sc4ccccc4c32)cc1 ?
Cruzain inh Det: -2%; Cruzain noTriton: 3%

Results for O=C(Cn1c(=O)n(Cc2ccc3c(c2)OCO3)c(=O)c2ccc(C(=O)NC3CCCCC3)cc21)Nc1ccccc1F ?
Cruzain inh Det: 0%; Cruzain noTriton: 13µM*

Results for COc1cc(OC)c(C2CC(=O)Nc3ccc4ccccc4c32)cc1OC (centres undefined) ?
Cruzain inh Det: -1%; Cruzain noTriton: 1%

Results for N/C(Cc1ccc(Cl)cc1)=N\OC(=O)c1cccc2ccccc12 ?
Cruzain inh Det: -3%; Cruzain noTriton: 0%

How did Cc1ccc2occ(CC(=O)N(Cc3ccc(C(C)C)cc3)C3CCS(=O)(=O)C3)c2c1 (centres undefined) do in these assays?
Cruzain inh Det: -13%; Cruzain noTriton: inconclusive

What do the screens show for `COc1ccc(CCNC(=O)CCc2c(C)nc3c4cccnc4nn3c2C)cc1OC`?
Cruzain inh Det: -4%; Cruzain noTriton: -5%

Results for Cc1ccc(NC(=O)Cn2c(-c3ccc4c(c3)OCO4)cn(-c3ccccc3)c2=O)cc1C ?
Cruzain inh Det: -8%; Cruzain noTriton: -21%

How did Cc1cc(C)c(NC(=O)C(C)OC(=O)c2cc(Br)c(Br)s2)c(C)c1 (centres undefined) do in these assays?
Cruzain inh Det: -1%; Cruzain noTriton: 25µM*

How did CN(C)c1ncc2nc(CCc3ccccc3)c(=O)n(Cc3cccs3)c2n1 do in these assays?
Cruzain inh Det: -5%; Cruzain noTriton: -13%

Results for CCSc1nnc(NC(=O)c2ccccn2)s1 ?
Cruzain inh Det: -7%; Cruzain noTriton: 9%

How did OCCCc1nc2ccccc2n1CCOc1ccccc1 do in these assays?
Cruzain inh Det: 2%; Cruzain noTriton: -10%

What do the screens show for `CCOC(=O)c1c(NC(=S)Nc2cc([N+](=O)[O-])ccc2OC)sc2c1CCCCC2`?
Cruzain inh Det: -6%; Cruzain noTriton: 13µM*

What do the screens show for `CCOC(=O)c1ccc(N2C(=O)c3n[nH]c(-c4ccco4)c3C2c2ccc(OCC)cc2)cc1` (centres undefined)?
Cruzain inh Det: -29%; Cruzain noTriton: 14%

How did CSCC[C@H](NC(=O)c1cccc([N+](=O)[O-])c1C)c1nc2ccccc2[nH]1 do in these assays?
Cruzain inh Det: 14µM*; Cruzain noTriton: 7%

Results for CN(C)c1ccc(N=Cc2nc(-c3ccccc3)oc2OC(=O)c2cccc(Br)c2)cc1 ?
Cruzain inh Det: -21%; Cruzain noTriton: 25µM*

What do the screens show for `CCCn1c(=N)c(C(=O)NCc2cccnc2)cc2c(=O)n3ccccc3nc21`?
Cruzain inh Det: -9%; Cruzain noTriton: -11%

What do the screens show for `Cc1nnc(SCC(=O)N2CC(=O)Nc3ccccc32)n1-c1ccccc1`?
Cruzain inh Det: 2%; Cruzain noTriton: -4%

What do the screens show for `O=C(Cc1ccc(Cl)cc1)Nc1ccccc1Sc1ccccc1`?
Cruzain inh Det: -8%; Cruzain noTriton: -17%

Results for O=C(NCCc1c[nH]c2ccccc12)C(=O)NCC1OCCCN1S(=O)(=O)c1ccccc1 (centres undefined) ?
Cruzain inh Det: -4%; Cruzain noTriton: 25µM*

How did Oc1[nH]c2ccccc2c1N=NC(=S)NCCc1ccccc1 do in these assays?
Cruzain inh Det: -11%; Cruzain noTriton: 1%

What do the screens show for `COc1cccc(NC(=O)C(=O)N/N=C/c2cc(C)n(-c3ccc(Cl)c(Cl)c3)c2C)c1`?
Cruzain inh Det: 0%; Cruzain noTriton: 16µM*

What do the screens show for `COc1ccc(C2=C(C)C(=O)N(Cc3ccc(C(=O)Nc4cccc(F)c4)cc3)S2(=O)=O)cc1`?
Cruzain inh Det: -16%; Cruzain noTriton: inconclusive

How did C#CCn1cc(/C=N/Nc2nc3ccccc3[nH]2)c2ccccc21 do in these assays?
Cruzain inh Det: -22%; Cruzain noTriton: 32µM*

What do the screens show for `Cc1ccc(S(=O)(=O)c2cc3c(=O)n4ccccc4nc3n(Cc3ccco3)c2=N)cc1C`?
Cruzain inh Det: 6%; Cruzain noTriton: -25%
